# Assay results as given in PubChem BioAssay (NCI).
# Compounds without any hit were thinned out: in the full panel of roughly 83,000, 20% have a hit.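 Single-concentration screen, 48 h exposure, 96-well plates. Endpoint: percent growth. Below 10 = active.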 Active and inactive are the calls of the source.
# System: HOP-92 NSCLC
# Experiment: NCI-60 one-dose screen, 48 h (100 = growth as untreated, 0 = no growth, -100 = all killed)
# Settings: 10 µM unless noted
row,SMILES,growth
1,CCCCCSB(SCCCCC)c1ccccc1,105% (inactive)
2,c1ccc(CNc2ccc3nc(CCC4CCCCC4)[nH]c3c2)cc1,44.7% (inactive)
3,S=c1ssnc1-c1cccs1,80.5% (inactive)
4,O=C(/C=C/c1ccc(Br)cc1)c1ccc(-n2cc(CN3CCN(c4cc5c(cc4F)c(=O)c(C(=O)O)cn5C4CC4)CC3)nn2)cc1,84.6% (inactive)
5,COc1ccc(Cc2cnc(NC(=O)c3sc4ccccc4c3Cl)s2)cc1,79.8% (inactive)
6,N#C/C(=C\c1ccc(Cl)cc1Cl)C(=O)Nc1ncc(Cc2ccc(Cl)c(Cl)c2)s1,70.7% (inactive)
7,N#Cc1c(-c2cccc([N+](=O)[O-])c2)cc(-c2ccc(Nc3nc(Nc4ccc(F)cc4)nc(Nc4ccc(F)cc4)n3)cc2)nc1N,55.4% (inactive)
8,O=C(CCCCCCN1CC(=O)N2[C@@H](c3ccc(Cl)cc3)c3[nH]c4ccccc4c3C[C@H]2C1=O)NO,15.3% (inactive)
9,CCCCCCCCn1ccc2cc(NC(=O)Cn3cc(CN4CCC(C)CC4)nn3)ccc21,21.8% (inactive)
10,CCCC(O)Cn1ncc(C(=O)OCC)c1NC(=O)NCc1cccc(F)c1 (centres undefined),71.3% (inactive)
11,COc1cc2c3c(c1O)-c1ccccc1[C@@H]1OC(=O)N(CC2)[C@H]31,80.8% (inactive)
12,C/C(=C(/c1ccc(Cl)cc1)c1ccc(OCCCN(C)C)cc1)c1ccc(Cl)cc1,74.4% (inactive)
13,Cc1cc(C(=O)Nc2cc(Nc3ncccc3-c3ncnc4nc[nH]c34)ccc2F)cc(C(F)(F)F)c1,-5.43% (active)
14,CCOC(=O)NN1CC(O)=C(c2nc(-c3ccc(Br)cc3)cs2)C1=N,97.3% (inactive)
